KCNQ2 inh: rat KCNQ2 potassium channel inhibitors, primary screen, cell-based, CHO-K1, FluxOR thallium flux, B-score. Potassium voltage-gated channel subfamily KQT member 2 (Rattus norvegicus), O88943. 20 min; hits give low values. B-score at 10 µM. 1.1% of 310,000 active;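 active means fluorescence ratio B-score at most minus 3 library SDs, with starting brightness B-score within 2 library SDs, cut at about -5.5 in these data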
Target sequence (O88943 whole entry, looked up): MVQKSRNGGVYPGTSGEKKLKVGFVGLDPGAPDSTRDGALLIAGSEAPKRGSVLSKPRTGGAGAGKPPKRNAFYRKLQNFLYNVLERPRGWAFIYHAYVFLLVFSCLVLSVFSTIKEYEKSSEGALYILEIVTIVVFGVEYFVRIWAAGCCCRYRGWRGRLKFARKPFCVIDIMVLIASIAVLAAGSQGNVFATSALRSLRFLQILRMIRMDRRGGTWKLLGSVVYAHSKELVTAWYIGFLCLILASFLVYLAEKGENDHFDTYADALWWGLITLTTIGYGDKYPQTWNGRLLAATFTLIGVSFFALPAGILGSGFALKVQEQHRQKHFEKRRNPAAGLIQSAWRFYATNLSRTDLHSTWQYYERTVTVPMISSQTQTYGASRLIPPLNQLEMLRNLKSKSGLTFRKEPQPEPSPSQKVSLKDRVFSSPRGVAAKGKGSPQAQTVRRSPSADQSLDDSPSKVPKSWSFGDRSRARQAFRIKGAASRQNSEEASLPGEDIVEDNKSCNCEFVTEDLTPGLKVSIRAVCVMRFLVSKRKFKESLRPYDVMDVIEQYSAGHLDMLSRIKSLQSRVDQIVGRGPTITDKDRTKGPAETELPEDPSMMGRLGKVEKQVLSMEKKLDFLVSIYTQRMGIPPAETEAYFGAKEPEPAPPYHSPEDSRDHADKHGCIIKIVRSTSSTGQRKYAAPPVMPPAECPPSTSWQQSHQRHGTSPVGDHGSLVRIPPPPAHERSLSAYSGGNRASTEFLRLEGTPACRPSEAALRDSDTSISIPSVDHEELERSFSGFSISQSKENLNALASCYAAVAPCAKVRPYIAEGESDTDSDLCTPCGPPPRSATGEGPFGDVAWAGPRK
KCNQ2 enhance: potentiators of rat KCNQ2 potassium channel. Potassium voltage-gated channel subfamily KQT member 2 (Rattus norvegicus), O88943. CHO-K1 KCNQ2, FluxOR thallium flux fluorescence; hits give high values. B-score at 10 µM. 0.54% of 310,000 active;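 active means fluorescence ratio B-score at least 3 SD of library B-scores, with initial fluorescence B-score within 3 of them, cut at about 5.3 in these data; same plate scores as AID 2156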;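 further: B-score of peak minus minimum over baseline fluorescence ratio after K+ and Tl+ stimulus; positive B-score means potentiation of KCNQ2 with more thallium influx and brighter signal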
Kir21 conf inh: mouse Kir2.1 channel blockers, retest, confirmation, cell-based, FluxOR thallium flux, duplicate; Tl flux remaining, % of negative control (hits give low values), % at 10 µM; 41% of 2,300 active; AID 2032, 2009; Kir2.1-expressing cells, FluxOR thallium flux fluorescence; hits give low values; shares compounds with KCNQ2 enhance;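 active means Primary-screen hit whose thallium flux fell at least 3 control SD below untreated wells in both duplicates, with normal baseline fluorescence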;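 further: 0% = blank wells without stimulus and 100% = stimulated no-compound controls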
HEK293 Tl flux: parental HEK293 activity in Kir2.1 inhibitor counter-screen; shares compounds with KCNQ2 enhance; parental HEK293 cells, FluxOR thallium flux fluorescence; 0% = unstimulated blank wells; FluxOR signal as % of negative control (100 = no effect), % at 10 µM; 19% of 2,300 active; AID 2105;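 active means dye signal at least 3 control SD above or below untreated wells in both duplicates, raw fluorescence within 3, either direction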;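 further: percent is based on the flux ratio of peak minus minimum fluorescence over baseline F0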
* marks the source's active call; other numbers are inactive results. Most compounds without a hit are left out; they make up all but 1.6% or so of the library.

CCOC(=O)C1CCCN(CCC(=O)Nc2cc(OC)ccc2OC)C1 (centres undefined) was read as KCNQ2 inh inactive.
`Cc1cc(=O)c2cc(Br)ccc2[nH]1` gave KCNQ2 inh inactive.
`O=C(/C=C/c1cccc(F)c1)NCCCn1ccnc1` gave KCNQ2 inh inactive.
Screening O=C(O)c1cnn(-c2nc(-c3ccc(Cl)c(Cl)c3)cs2)c1C(F)(F)F returned KCNQ2 inh inactive, KCNQ2 enhance 3.64, Kir21 conf inh inactive and HEK293 Tl flux inactive.
COc1ccc(S(=O)(=O)N(C)c2ccc(C(=O)N3CCCCC3)cc2)cc1 was read as KCNQ2 inh inactive and KCNQ2 enhance 1.72.
`COc1ccc(CNCc2ccc(OC)c3ccccc23)cc1` gave KCNQ2 inh inactive, KCNQ2 enhance 1.75, Kir21 conf inh 19.5%* and HEK293 Tl flux inactive.
CC(NS(=O)(=O)OCC(Cl)(Cl)Cl)c1ccc(Br)cc1 (centres undefined) was read as KCNQ2 inh inactive, Kir21 conf inh 42.0%* and HEK293 Tl flux inactive.
`CC(O)(C#CCN1CCOCC1)c1ccccc1` (centres undefined) gave KCNQ2 inh inactive and KCNQ2 enhance 0.49.
Screening CCSc1nc2ccccc2c(=O)n1C1CCOC(C)(C)C1 (centres undefined) returned KCNQ2 inh inactive.
Screening COc1ccc(CNC(=O)c2cc(=O)c3cc(C)cc(C)c3o2)cc1 returned KCNQ2 inh inactive and KCNQ2 enhance 1.46.
For CC1CCC(C(C)C)C(OC(=O)Cn2c(-c3ccccc3)[n+](C)c3ccccc32)C1 (centres undefined) the results were KCNQ2 inh inactive, Kir21 conf inh 26.5%* and HEK293 Tl flux inactive.
Screening COc1cccc(C(O)C2OC(=O)c3ccccc32)c1OC (centres undefined) returned KCNQ2 inh inactive and KCNQ2 enhance 0.44.
Nc1nc(CSCCO)nc(Nc2ccccc2)n1 was read as KCNQ2 inh inactive and KCNQ2 enhance 0.22.
For S=c1[nH]nc(COc2ccccc2)n1/N=C/c1ccc(Cl)c(Cl)c1 the results were KCNQ2 inh inactive.
CCOc1ccc(NC(=O)CS(=O)(=O)c2cn(CC)c3ccccc23)cc1 was read as KCNQ2 inh inactive and KCNQ2 enhance 1.04.
`COc1ccc(-c2nn(-c3ccccc3)cc2/C=C/C(=O)N2CCN(c3ccccn3)CC2)cc1` gave KCNQ2 inh inactive.
Screening COc1ccc(Nc2nc(N3CCCC3)c3ccccc3n2)cc1 returned KCNQ2 inh inactive, KCNQ2 enhance 0.61, Kir21 conf inh 21.0%* and HEK293 Tl flux inactive.
CCOC(=O)c1c(C)[nH]c(C(=O)OC(C)C(=O)Nc2ccccc2OC)c1C (centres undefined) was read as KCNQ2 inh inactive and KCNQ2 enhance 0.85.
`Cc1ccc(C(=O)NCC(C)NC(=O)c2ccc(C)c(C)c2)cc1C` (centres undefined) gave KCNQ2 inh inactive and KCNQ2 enhance 0.05.
For CC(C)(C)c1ccc(C(=O)N2CCCN(c3ccc([N+](=O)[O-])cn3)CC2)cc1 the results were KCNQ2 inh inactive and KCNQ2 enhance 0.01.
Screening CNc1c(NC(=O)C2CCC(C)CC2)c(=O)oc2ccccc12 (centres undefined) returned KCNQ2 inh inactive.
Screening OC(COc1ccc2cc(Br)ccc2c1)CN1CCCC1 (centres undefined) returned KCNQ2 inh inactive, Kir21 conf inh 38.5%* and HEK293 Tl flux inactive.
Screening Cc1ccc(N2C(=O)c3ccccc3C2Nc2ccccc2)nc1 (centres undefined) returned KCNQ2 inh inactive.
`Cc1ccc(O)c(C(=O)c2cnc3c(c2)CN(C)C(=O)N3)c1` gave KCNQ2 inh inactive and KCNQ2 enhance 0.53.
CC1CCN(CCCNC(=O)c2ccc(CSCc3cccc(Cl)c3)o2)CC1 was read as KCNQ2 inh inactive, Kir21 conf inh 37.0%* and HEK293 Tl flux inactive.
For CCn1c(C)cc(O)c(C(=O)Nc2cccc(Cl)c2)c1=O the results were KCNQ2 inh inactive and KCNQ2 enhance 1.64.
Screening O=C(NCc1ccco1)/C(=C/c1ccccc1F)NC(=O)c1ccccc1 returned KCNQ2 inh inactive.
CCN(Cc1ccccc1)S(=O)(=O)c1ccc2c(c1)NC(=O)CC(=O)N2 was read as KCNQ2 inh inactive.
O=C(NC(=S)Nc1ccccc1)c1cncc(C#Cc2ccccc2)c1 was read as KCNQ2 inh inactive and KCNQ2 enhance 2.11.
For COc1ccc(OC)c(NC(=O)Cn2c(=O)n(CC3CCCO3)c(=O)c3cc(OC)c(OC)cc32)c1 (centres undefined) the results were KCNQ2 inh inactive.
